Here are results for 20 compounds from PubChem BioAssay.

A number with no mark means an inactive call. For some of these results: Entries with a potency or affinity are not part of this list. Calls of active or inactive are those of the source. Unless noted, the rule behind the calls is not given here.

Test [1] in a line: antimalarial activity against Dd2 strain (AID 2302;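 active = growth inhibition above 50% at the single 2 µM test dose, taken to imply half-maximal potency below 2 µM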;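 note: 0% = DMSO untreated growth and 100% = chloroquine plus artemisinin killed control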). The note with it: P. falciparum Dd2 in RBCs, LDH growth readout, 72 h; at 2 µM; stronger effect = higher value.
A short description of test [2]: HepG2 cytotoxicity, primary screen, cytotoxicity control for P. falciparum antimalarial project, cell-based, ATP luminescence (AID 2303;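 active = inhibition above 50%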;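 note: 0% = DMSO wells and 100% = digitonin-killed cells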). The note with it: HepG2 viability, 24-48 h, at 10 µM, stronger effect = higher value.
The target of test [3] is L-lactate dehydrogenase (Plasmodium falciparum (isolate CDC / Honduras)) (UniProt Q27743). In words: PfLDH activity inhibition – cell lysate, 3D7 strain, counter-screen for P. falciparum growth inhibition project (AID 2304).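 Note: 0% = vehicle and 100% = reference inhibitor.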 The note with it: P. falciparum 3D7 crude extract, LDH APAD/NBT absorbance; at 2 µM; stronger effect = higher value. For orientation: The purpose of a counterscreen is to sort out artefacts and off-target activity.

The nature of test [4]: inhibition of 3D7 malaria parasite growth – strain 3D7 (AID 2306).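 Note: 0% = DMSO wells and 100% = chloroquine plus artemisinin control wells.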 The note with it: P. falciparum 3D7 erythrocytic growth, LDH absorbance, 72 h; at 2 µM; stronger effect = higher value.
Test [5] deals with Calcium-dependent protein kinase 1 (Plasmodium falciparum (isolate 3D7)) (UniProt P62344). Nature of the test: PfCDPK1 kinase inhibitors, biochemical, TCAMS library (AID 1159585; cut-off not given, nearly all actives have IC50 up to about 0.98 µM;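 note: inhibitors leave more ATP so luminescence rises with inhibition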). The note with it: recombinant PfCDPK1, Kinase-Glo ATP depletion luminescence. In general terms: In Kinase-Glo more light means more ATP remaining.
The target of test [6] is Plasmodium falciparum protein kinase 6 (PK6, PF3D7_1337100) (UniProt Q8IDW1). In words: PfPK6 kinase inhibitors, biochemical, TCAMS library (AID 1159586). The note with it: recombinant PfPK6, Kinase-Glo ATP depletion luminescence.
Test [7] concerns the target Protein kinase 7 (PK7), Plasmodium falciparum 3D7 (PF3D7_0213400) (UniProt Q7YTF7). Nature of the test: inhibition of Plasmodium PK7 catalytic activity – biochemical, TCAMS antimalarial set, Kinase-Glo luminescence (AID 1159587). The note with it: recombinant PfPK7, Kinase-Glo ATP depletion luminescence.
Test [8] has as its target Calcium-dependent protein kinase 4 (Plasmodium falciparum (isolate 3D7)) (UniProt Q8IBS5). Nature of the test: PfCDPK4 kinase inhibitors, biochemical, TCAMS library (AID 1159588; cut-off not given, nearly all actives have IC50 up to about 0.91 µM). The note with it: recombinant PfCDPK4, Kinase-Glo ATP depletion luminescence.

Sequence of L-lactate dehydrogenase (Plasmodium falciparum (isolate CDC / Honduras)) (Q27743 whole entry, looked up): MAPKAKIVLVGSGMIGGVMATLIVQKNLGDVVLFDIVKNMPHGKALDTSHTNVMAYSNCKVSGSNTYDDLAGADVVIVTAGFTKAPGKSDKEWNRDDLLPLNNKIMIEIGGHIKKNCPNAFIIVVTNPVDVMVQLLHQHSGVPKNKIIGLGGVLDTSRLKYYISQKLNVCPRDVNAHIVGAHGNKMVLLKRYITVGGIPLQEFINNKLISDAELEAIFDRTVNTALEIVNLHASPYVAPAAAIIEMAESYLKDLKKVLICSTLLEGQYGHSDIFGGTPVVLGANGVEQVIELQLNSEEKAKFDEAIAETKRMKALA
Sequence of Protein kinase 7 (PK7), Plasmodium falciparum 3D7 (PF3D7_0213400) (Q7YTF7 1-343): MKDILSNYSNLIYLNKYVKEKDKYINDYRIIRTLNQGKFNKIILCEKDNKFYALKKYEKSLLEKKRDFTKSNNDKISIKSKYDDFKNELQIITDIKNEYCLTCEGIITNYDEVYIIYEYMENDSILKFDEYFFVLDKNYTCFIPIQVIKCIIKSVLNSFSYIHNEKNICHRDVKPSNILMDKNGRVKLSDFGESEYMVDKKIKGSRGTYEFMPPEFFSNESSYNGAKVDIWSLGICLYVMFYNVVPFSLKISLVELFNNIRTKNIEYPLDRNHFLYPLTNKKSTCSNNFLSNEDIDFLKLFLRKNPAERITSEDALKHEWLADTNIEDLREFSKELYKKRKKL
Sequence of Plasmodium falciparum protein kinase 6 (PK6, PF3D7_1337100) (Q8IDW1 1-305): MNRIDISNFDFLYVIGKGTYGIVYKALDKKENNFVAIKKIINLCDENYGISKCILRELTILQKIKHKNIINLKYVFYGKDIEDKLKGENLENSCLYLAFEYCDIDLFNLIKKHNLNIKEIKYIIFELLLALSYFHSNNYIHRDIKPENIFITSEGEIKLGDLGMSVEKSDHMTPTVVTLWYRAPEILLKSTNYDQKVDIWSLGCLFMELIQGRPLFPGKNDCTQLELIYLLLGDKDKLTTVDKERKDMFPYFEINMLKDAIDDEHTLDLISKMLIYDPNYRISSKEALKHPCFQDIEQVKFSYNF
Sequence of Calcium-dependent protein kinase 4 (Plasmodium falciparum (isolate 3D7)) (Q8IBS5 whole entry, looked up): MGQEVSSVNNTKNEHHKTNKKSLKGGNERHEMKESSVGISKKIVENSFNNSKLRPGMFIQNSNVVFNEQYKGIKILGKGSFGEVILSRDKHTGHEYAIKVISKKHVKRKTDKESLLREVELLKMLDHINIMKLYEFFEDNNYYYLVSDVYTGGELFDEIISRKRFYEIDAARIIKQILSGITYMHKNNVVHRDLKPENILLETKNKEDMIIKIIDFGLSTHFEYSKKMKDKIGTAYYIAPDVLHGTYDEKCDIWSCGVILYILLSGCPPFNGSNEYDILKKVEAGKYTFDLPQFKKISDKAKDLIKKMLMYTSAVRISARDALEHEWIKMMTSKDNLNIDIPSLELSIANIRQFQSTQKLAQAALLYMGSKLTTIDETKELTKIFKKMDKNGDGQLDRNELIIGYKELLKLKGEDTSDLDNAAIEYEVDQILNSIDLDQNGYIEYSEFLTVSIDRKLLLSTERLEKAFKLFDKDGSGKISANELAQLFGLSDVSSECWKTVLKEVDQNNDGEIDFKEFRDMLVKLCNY
Sequence of Calcium-dependent protein kinase 1 (Plasmodium falciparum (isolate 3D7)) (P62344 whole entry, looked up): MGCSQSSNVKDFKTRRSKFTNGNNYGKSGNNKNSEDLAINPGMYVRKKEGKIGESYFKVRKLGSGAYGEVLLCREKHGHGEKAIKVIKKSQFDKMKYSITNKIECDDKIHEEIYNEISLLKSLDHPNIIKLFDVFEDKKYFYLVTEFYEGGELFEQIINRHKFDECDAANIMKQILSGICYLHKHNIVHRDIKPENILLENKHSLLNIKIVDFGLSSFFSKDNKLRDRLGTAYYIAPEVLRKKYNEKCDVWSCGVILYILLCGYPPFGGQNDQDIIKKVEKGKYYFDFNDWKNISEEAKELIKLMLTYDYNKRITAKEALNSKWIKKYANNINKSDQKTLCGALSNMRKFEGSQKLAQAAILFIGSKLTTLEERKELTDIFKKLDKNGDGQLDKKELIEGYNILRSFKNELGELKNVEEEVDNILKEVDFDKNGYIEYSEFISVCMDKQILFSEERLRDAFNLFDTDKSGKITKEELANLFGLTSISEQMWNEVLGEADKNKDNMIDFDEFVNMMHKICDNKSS

A word on the inhibition: it is the change of the read-out against control, counted positive when it falls. Turning to `O=C(Nc1ccc(Cl)cc1)N1CCN(C2CCCCC2)CC1`, the growth inhibition in test [1] was -6%; in test [4], 93% (active). The inhibition in test [2] is 17%; in test [3] it was -3%. The result in test [5], in test [6], in test [7] and in test [8] was inactive.

Regarding `COc1ccc(CCNC(=O)c2ccccc2O)cc1-c1ccc(C(C)(C)C)cc1`, the growth inhibition in test [1] was 96% (active); in test [4], 95% (active). For the same compound, the inhibition in test [2] is 25%; in test [3], 0%. Moreover, the result in test [5], in test [6], in test [7] and in test [8] was inactive.

Turning to `Cc1cc(C2CCN(CCCCNC(=O)c3ccc(NC(=O)c4ccc(Cl)cc4)cc3)CC2)c(C)cc1OCc1nccn1C`, the growth inhibition is 98% (active) in test [1] and 100% (active) in test [4]. The inhibition in test [2] was 18%; in test [3], -2%. The result in test [5], in test [6], in test [7] and in test [8] was inactive.

Regarding `CNCCNCc1cccc(-c2ccc(-c3nc4ccccc4[nH]3)cc2)c1`, the values for the growth inhibition in test [1] and in test [4] were 27% and 99% (active), respectively. Also, the inhibition in test [2] was 13%; in test [3] it was -6%. Moreover, the result in test [5], in test [6], in test [7] and in test [8] was inactive.

Take `Cc1cccc(-c2ccc(NC(=O)C3CCN(Cc4cccc(O)c4)CC3)cc2)c1`: the growth inhibition is 64% (active) in test [1] and 92% (active) in test [4]. Also, the inhibition in test [2] is 21%; in test [3] it was 0%. Besides, the result in test [5], in test [6], in test [7] and in test [8] was inactive.

In the case of `CC(=O)c1cccc(NC(=O)N2CCCN(CCCCCNC(=O)/C=C/c3ccc(Cl)c(Cl)c3)CC2)c1`, the values for the growth inhibition in test [1] and in test [4] were 0% and 93% (active), respectively. The inhibition in test [2] is 13%; in test [3], -5%. For the same compound, the outcome in test [5], in test [6], in test [7] and in test [8] was inactive.

With `CCN(CC)C(=NC(N)=NCCCCCCN=C(N)N=C(Nc1ccc(Cl)cc1)N(CC)CC)Nc1ccc(Cl)cc1`, the growth inhibition is 96% (active) in test [1] and 97% (active) in test [4]. The results for the inhibition in test [2] and in test [3] were 1% and 8%, respectively. The result in test [5], in test [6], in test [7] and in test [8] was inactive.

Take `O=C(/C=C/c1ccc(C(F)(F)F)cc1)NCCCCCN1CCN(C(=O)Nc2ccc(Cl)cc2)CC1`: the growth inhibition was -4% in test [1] and 88% (active) in test [4]. Also, the inhibition was 37% in test [2] and -8% in test [3]. Also, the outcome in test [5], in test [6], in test [7] and in test [8] was inactive.

Consider `O=C1CCCN1CCCNCc1ccc(-c2ccc(-c3nc4ccc(F)cc4[nH]3)s2)cc1`, for which the figures for the growth inhibition in test [1] and in test [4] were 91% (active) and 100% (active), respectively. For the same compound, the inhibition was 19% in test [2] and 0% in test [3]. Also, the result in test [5], in test [6], in test [7] and in test [8] was inactive.

As for `Cc1[nH]c(C)c(-c2ccc(-c3ccc(OC(F)(F)F)cc3)cc2)c(=O)c1Cl`, the growth inhibition in test [1] was 97% (active); in test [4] it was 98% (active). Moreover, the inhibition in test [2] was 24%; in test [3], 1%. Also, the outcome in test [5], in test [6], in test [7] and in test [8] was inactive.

With `O=C(/C=C/c1ccc(Cl)c(Cl)c1)N1CCC(CCCN2CCC(c3c[nH]c4ccc(O)cc34)CC2)CC1`, the growth inhibition in test [1] is 99% (active); in test [4], 102% (active). The inhibition was 60% (active) in test [2] and 1% in test [3]. Moreover, the outcome in test [5], in test [6], in test [7] and in test [8] was inactive.

Consider `COc1cc(C)nc2ccc(NC(=O)Nc3ccccc3[N+](=O)[O-])cc12`, for which the growth inhibition in test [1] was 58% (active); in test [4], 101% (active). The inhibition is 6% in test [2] and -1% in test [3]. The outcome in test [5], in test [6], in test [7] and in test [8] was inactive.

As for `Cc1cc2c(cc1C(F)(F)F)N(C(=O)Nc1ccc(C(=O)NC3CCN(Cc4ccccc4)C3)cc1)CC2` (stereo not given), the growth inhibition in test [1] was 48%; in test [4] it was 100% (active). Moreover, the inhibition was 19% in test [2] and -6% in test [3]. Moreover, the result in test [5], in test [6], in test [7] and in test [8] was inactive.

For the compound `CC(C)NCc1ccc(-c2ccc(NC(=O)c3cccc(Cl)c3)cc2)cc1`, the growth inhibition in test [1] is 14%; in test [4] it was 100% (active). The inhibition in test [2] is 36%; in test [3], -2%. For the same compound, the outcome in test [5], in test [6], in test [7] and in test [8] was inactive.

For `COc1ccc2ccccc2c1C=NNc1ccnc2cc(Cl)ccc12`, the results for the growth inhibition in test [1] and in test [4] were 94% (active) and 100% (active), respectively. Besides, the inhibition in test [2] was 20%; in test [3], -5%. The outcome in test [5], in test [6], in test [7] and in test [8] was inactive.

With `Cc1noc(C)c1-c1ccc2c(Nc3ccc([N+](=O)[O-])cc3)c(C(N)=O)cnc2c1`, the growth inhibition in test [1] is 98% (active); in test [4] it was 100% (active). Besides, the inhibition in test [2] and in test [3] was 4% each time. Also, the outcome in test [5], in test [6], in test [7] and in test [8] was inactive.

`CO/C(=C\C=C\c1cc2cc(Cl)c(Cl)cc2[nH]1)C(=O)NCCCN1CCN(c2ccc(OC)cc2)CC1`: the growth inhibition was 44% in test [1] and 99% (active) in test [4]. In addition, the inhibition is 40% in test [2] and -7% in test [3]. Moreover, the outcome in test [5], in test [6], in test [7] and in test [8] was inactive.

For `CCN(CC)CCCNc1c2ccccc2nc2ccccc12`, the growth inhibition in test [1] is 0%; in test [4], 100% (active). The inhibition in test [2] is 17%; in test [3] it was -1%. Further, the outcome in test [5], in test [6], in test [7] and in test [8] was inactive.

As for `CC(=O)Nc1ccc(Nc2c3ccccc3nc3ccccc23)cc1`, the results for the growth inhibition in test [1] and in test [4] were 62% (active) and 89% (active), respectively. The inhibition in test [2] is 41%; in test [3], 3%. Besides, the outcome in test [5], in test [6], in test [7] and in test [8] was inactive.

On to `CN1CCC(N2CCN(Cc3cccc(-c4ccc(-c5nc6ccc(F)cc6[nH]5)cc4)c3)CC2)CC1`, for which the growth inhibition in test [1] and in test [4] was 100% (active) each time. The inhibition in test [2] was 92% (active); in test [3] it was 3%. Besides, the result in test [5], in test [6], in test [7] and in test [8] was inactive.
